Compounds without any hit were thinned out: in the full panel of roughly 79,000, 15% have a hit. Unmarked numbers belong to inactive results. Rule as the data show it: active = growth inhibition above about 70%; inactive = the rest.
Assay: NCI Yeast Anticancer Drug Screen. Data for the sgs1 mgt1 strain (AID 161);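 also: 0% = growth of cultures given vehicle only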
Settings: S. cerevisiae sgs1 mgt1 strain, at 50.0 µM, hits give high values
Procedure, shortened: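 Percent growth inhibition was derived by comparing compound-exposed mutant yeast with vehicle-exposed cultures. The strain carries alterations in DNA damage repair.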
`CC(C)=NNC(=O)COCC(=O)NN=C(C)C` gave a growth inhibition of -1.35%.
`O=S(=O)(Cl)c1cccc2c(S(=O)(=O)Cl)cccc12` showed a growth inhibition of 15.4%.
For `COc1cc(Br)c(CC2c3cc(OC)c(OC)cc3CCN2C)cc1OC` (stereo unspecified), the growth inhibition was -9.75%.
Compound `COc1ccc(C(=O)Nc2ccn(CCOC(=O)c3ccc(OC)cc3)c(=O)n2)cc1` has a growth inhibition of -3.1%.
In the case of `CC(N=C(N)N)C(=O)O` (stereo unspecified), the growth inhibition is reported as 0.15%.
Work on `CN1CCC(=O)C(c2ccccc2)(c2ccccc2)CC1` yielded a growth inhibition of 3.45%.
In the case of `CC1(C)C(=O)OC(n2ccc(=O)[nH]c2=O)C1=O` (stereo unspecified), the growth inhibition is reported as -7.75%.
In the case of `Fc1ccccc1C1CC(c2ccc3ccccc3c2)=Nc2ccccc2S1` (stereo unspecified), the growth inhibition is reported as 18.4%.

Assay: NCI Yeast Anticancer Drug Screen. Data for the cln2 rad14 strain (AID 165);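 also: 0% = growth equal to vehicle treated cultures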
Settings: S. cerevisiae cln2 rad14 strain, at 50.0 µM, hits give high values
Procedure, shortened: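 Yeast strain cln2 rad14, bearing defects in cell cycle control and DNA repair, serves as the test system; values reflect growth inhibition compared with vehicle.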
`Nc1ccccc1C(=O)Nc1ccccn1` showed a growth inhibition of 5.35%.
Work on `O=C(NC(=O)c1c(Cl)nc2sccn12)Nc1ccc(Cl)cc1` yielded a growth inhibition of 0.85%.
With `CCOC(=O)C(CCc1ccc([N+](=O)[O-])cc1)(CCc1ccc([N+](=O)[O-])cc1)C(=O)OCC` the growth inhibition was -29.1%.
For `CCOC(=O)CCCCCCCCCC[N+](CC)(CC)CC(=O)c1ccc(NC(C)=O)cc1`, the growth inhibition was 12.3%.
Work on `Cc1cccc(C)c1NC(=O)C1C(=O)N(c2c(C)cccc2C)C(=O)/C1=N\NC(N)=S` (stereo unspecified) yielded a growth inhibition of -9.5%.
For `CCN(CC)C(=O)C(C(=O)OC)c1ccccc1` (stereo unspecified), the growth inhibition was -27.6%.
Compound `CC(=O)C(Cc1cccc([N+](=O)[O-])c1)Cc1cccc([N+](=O)[O-])c1` has a growth inhibition of -38%.
For `c1ccc(-n2nnnc2-c2nnnn2-c2ccccc2)cc1`, the growth inhibition was -18.7%.

Reference: PubChem BioAssay (NCI)
